Test results as given in PubChem BioAssay AID1159580 (chemical genetic matrix, 2015).
Values joined by “and” are separate entries in the source; they are usually repeats but may differ in a detail not shown here. Equal values may be shown once. In all, about 5,500 compounds went through this assay and about 2,000 (36%) were called active. Roughly 18% stayed inconclusive and do not appear here. Cut-off read from the data, not from the text of the source: active = normalized growth mostly below about 0.91 (no sharp cut-off); inconclusive = no clear call, values can overlap the other calls; inactive = mostly above about 0.92. Some of the results follow.

Assay: chemical genetic growth profiling, strain panel (AID 1159580);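 note: tested at 20 µM; growth read once vehicle control cultures reached saturation at 30 °C; 1 = growth at the plate median or of vehicle wells; lower values mean less growth of the strain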
Conditions: growth OD

Measured: normalized growth

CCn1cc(C(=O)O)c(=O)c2cc(F)c(N3CCNC(C)C3)c(F)c21 (stereo not given)
inactive: S. cerevisiae deletion strains, locus YJR075W, strain HOC1, stronger effect = lower value 0.991 and 0.993 | S. cerevisiae deletion strains, locus YKL009W, strain mrt4, stronger effect = lower value 0.979 | S. cerevisiae deletion strains, locus YKL068W, stronger effect = lower value 0.981 | S. cerevisiae deletion strains, locus YKL085W, strain MDH1 (second series), stronger effect = lower value 0.985 | S. cerevisiae deletion strains, locus YKL085W, strain MDH1, stronger effect = lower value 0.985 | S. cerevisiae deletion strains, locus YKL160W, strain elf1, stronger effect = lower value 0.943 | S. cerevisiae deletion strains, locus YKL190W, strain CNB1, stronger effect = lower value 0.995 | S. cerevisiae deletion strains, locus YKR001C, strain vps1, stronger effect = lower value 0.993 | S. cerevisiae deletion strains, locus YKR026C, strain gcn3, stronger effect = lower value 0.996 | S. cerevisiae deletion strains, locus YKR091W, strain srl3, stronger effect = lower value 0.982 | S. cerevisiae deletion strains, locus YLL001W, strain dnm1, stronger effect = lower value 0.985 | S. cerevisiae deletion strains, locus YLL026W, stronger effect = lower value 0.99 | S. cerevisiae deletion strains, locus YLL041C, strain sdh2, stronger effect = lower value 0.975 | S. cerevisiae deletion strains, locus YLR027C, strain aat2, stronger effect = lower value 0.992 | S. cerevisiae deletion strains, locus YLR039C, strain RIC1, stronger effect = lower value 0.973 | S. cerevisiae deletion strains, locus YLR058C, strain SHM2, stronger effect = lower value 0.995 | S. cerevisiae deletion strains, locus YLR102C, strain apc9, stronger effect = lower value 0.986 | S. cerevisiae deletion strains, locus YLR113W, strain HOG1, stronger effect = lower value 1.06 | S. cerevisiae deletion strains, locus YLR221C, strain rsa3, stronger effect = lower value 1 | S. cerevisiae deletion strains, locus YLR258W, strain gsy2, stronger effect = lower value 0.98 | S. cerevisiae deletion strains, locus YLR262C, strain YPT6 (second series), stronger effect = lower value 0.996 | S. cerevisiae deletion strains, locus YLR262C, strain YPT6, stronger effect = lower value 0.979 | S. cerevisiae deletion strains, locus YLR268W, strain sec22, stronger effect = lower value 0.988 | S. cerevisiae deletion strains, locus YLR320W, strain mms22, stronger effect = lower value 0.961 | S. cerevisiae deletion strains, locus YLR330W, strain CHS5, stronger effect = lower value 0.982 | S. cerevisiae deletion strains, locus YLR342W, strain FKS1 (second series), stronger effect = lower value 0.951 | S. cerevisiae deletion strains, locus YLR342W, strain FKS1, stronger effect = lower value 0.957 | S. cerevisiae deletion strains, locus YLR357W, strain rsc2, stronger effect = lower value 0.919 | S. cerevisiae deletion strains, locus YLR370C, strain arc18, stronger effect = lower value 0.965 | S. cerevisiae deletion strains, locus YLR371W, strain rom2, stronger effect = lower value 0.992 | S. cerevisiae deletion strains, locus YLR384C, strain iki3, stronger effect = lower value 0.964 | S. cerevisiae deletion strains, locus YLR418C, strain cdc73, stronger effect = lower value 0.892 | S. cerevisiae deletion strains, locus YML016C, strain PPZ1, stronger effect = lower value 0.991 | S. cerevisiae deletion strains, locus YML032C, strain rad52, stronger effect = lower value 0.994 | S. cerevisiae deletion strains, locus YML120C, strain ndi1, stronger effect = lower value 0.993 | S. cerevisiae deletion strains, locus YML124C, strain tub3, stronger effect = lower value 0.996 | S. cerevisiae deletion strains, locus YMR058W, strain fet3, stronger effect = lower value 0.994 | S. cerevisiae deletion strains, locus YMR078C, strain ctf18, stronger effect = lower value 0.982 | S. cerevisiae deletion strains, locus YMR125W, strain sto1, stronger effect = lower value 0.961 | S. cerevisiae deletion strains, locus YMR129W, stronger effect = lower value 0.971 | S. cerevisiae deletion strains, locus YMR205C, strain PFK2, stronger effect = lower value 0.985 | S. cerevisiae deletion strains, locus YMR223W, strain ubp8, stronger effect = lower value 0.976 | S. cerevisiae deletion strains, locus YMR231W, strain pep5, stronger effect = lower value 0.984 | S. cerevisiae deletion strains, locus YMR263W, strain SAP30, stronger effect = lower value 1 | S. cerevisiae deletion strains, locus YMR307W, strain GAS1, stronger effect = lower value 1.01 | S. cerevisiae deletion strains, locus YNL067W, strain RPL9B, stronger effect = lower value 1.03 | S. cerevisiae deletion strains, locus YNL071W, strain lat1, stronger effect = lower value 0.977 | S. cerevisiae deletion strains, locus YNL128W, strain TEP1, stronger effect = lower value 0.964 | S. cerevisiae deletion strains, locus YNL153C, strain GIM3, stronger effect = lower value 1.06 | S. cerevisiae deletion strains, locus YNL175C, strain NOP13, stronger effect = lower value 0.998 | S. cerevisiae deletion strains, locus YNL183C, strain NPR1, stronger effect = lower value 0.962 | S. cerevisiae deletion strains, locus YNL197C, strain WHI3, stronger effect = lower value 1 | S. cerevisiae deletion strains, locus YNL209W, strain ssb2, stronger effect = lower value 0.965 | S. cerevisiae deletion strains, locus YNL224C, strain SQS1, stronger effect = lower value 0.994 | S. cerevisiae deletion strains, locus YNL233W, strain BNI4, stronger effect = lower value 1.03 | S. cerevisiae deletion strains, locus YNL248C, strain rpa49, stronger effect = lower value 0.926 | S. cerevisiae deletion strains, locus YNL250W, strain rad50, stronger effect = lower value 0.943 | S. cerevisiae deletion strains, locus YNL271C, strain bni1, stronger effect = lower value 0.992 | S. cerevisiae deletion strains, locus YNL298W, strain CLA4, stronger effect = lower value 0.988 | S. cerevisiae deletion strains, locus YNL307C, strain MCK1, stronger effect = lower value 0.984 | S. cerevisiae deletion strains, locus YNL322C, strain KRE1 (second series), stronger effect = lower value 0.964 | S. cerevisiae deletion strains, locus YNL322C, strain KRE1, stronger effect = lower value 1.02 | S. cerevisiae deletion strains, locus YNR049C, strain mso1, stronger effect = lower value 0.975 | S. cerevisiae deletion strains, locus YNR052C, strain pop2, stronger effect = lower value 0.989 | S. cerevisiae deletion strains, locus YOL006C, strain TOP1, stronger effect = lower value 1.08 | S. cerevisiae deletion strains, locus YOL012C, strain htz1 1.44 | S. cerevisiae deletion strains, locus YOL147C, strain pex11, stronger effect = lower value 0.985 | S. cerevisiae deletion strains, locus YOR001W, strain rrp6, stronger effect = lower value 1 | S. cerevisiae deletion strains, locus YOR061W, strain CKA2, stronger effect = lower value 0.993 | S. cerevisiae deletion strains, locus YOR069W, strain VPS5, stronger effect = lower value 0.988 | S. cerevisiae deletion strains, locus YOR070C, strain gyp1, stronger effect = lower value 0.985 | S. cerevisiae deletion strains, locus YOR080W, strain dia2, stronger effect = lower value 0.972 | S. cerevisiae deletion strains, locus YOR083W, strain WHI5 (second series), stronger effect = lower value 0.992 | S. cerevisiae deletion strains, locus YOR083W, strain WHI5, stronger effect = lower value 0.897 | S. cerevisiae deletion strains, locus YOR106W, strain vam3, stronger effect = lower value 0.931 | S. cerevisiae deletion strains, locus YOR136W, strain idh2, stronger effect = lower value 0.998 | S. cerevisiae deletion strains, locus YOR144C, strain elg1, stronger effect = lower value 0.992 | S. cerevisiae deletion strains, locus YOR184W, strain ser1, stronger effect = lower value 0.988 | S. cerevisiae deletion strains, locus YOR231W, strain MKK1, stronger effect = lower value 1.04 | S. cerevisiae deletion strains, locus YOR265W, strain rbl2, stronger effect = lower value 0.972 | S. cerevisiae deletion strains, locus YOR270C, strain vph1, stronger effect = lower value 0.982 | S. cerevisiae deletion strains, locus YOR290C, strain snf2, stronger effect = lower value 0.968 | S. cerevisiae deletion strains, locus YOR316C, strain cot1, stronger effect = lower value 1 | S. cerevisiae deletion strains, locus YPL051W, strain arl3, stronger effect = lower value 0.971 | S. cerevisiae deletion strains, locus YPL055C, strain LGE1, stronger effect = lower value 0.985 | S. cerevisiae deletion strains, locus YPL078C, strain atp4, stronger effect = lower value 0.957 | S. cerevisiae deletion strains, locus YPL106C, strain sse1, stronger effect = lower value 0.939 | S. cerevisiae deletion strains, locus YPL240C, strain hsp82, stronger effect = lower value 0.983 | S. cerevisiae deletion strains, locus YPL256C, strain CLN2, stronger effect = lower value 1.04 | S. cerevisiae deletion strains, locus YPR119W, strain clb2, stronger effect = lower value 0.993 | S. cerevisiae deletion strains, locus YPR141C, strain kar3, stronger effect = lower value 0.985 | S. cerevisiae deletion strains, locus YPR163C, strain tif3, stronger effect = lower value 0.986 | S. cerevisiae deletion strains, locus YPR167C, strain met16, stronger effect = lower value 0.999 | S. cerevisiae deletion strains, strain wtn01, stronger effect = lower value 0.998 | S. cerevisiae strains, strain wild type, stronger effect = lower value 0.997
